An excerpt weighted towards active compounds, which were near 9% of everything screened.
IMPase cell inh: qHTS Assay for Identifying the Cell-Membrane Permeable IMPase Inhibitors; Inositol monophosphatase 1 (Rattus norvegicus), P97697; CHO-M1 cells, IP1 accumulation, HTRF TR-FRET ratio; inhibition (IP1 accumulation), % at 46.1 µM; 120,000 tested, under 10 active; AID 901, 2007; active = well fitted curve in the direction sought with a large enough effect in the signal ratio, not every such curve was filed as active; inconclusive = small, poorly fitted or top-dose-only effect, or a change in a side signal; inactive = no such curve, though single readings can be large or run the other way; the % refers to the signal ratio;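 note: cells stimulated with carbachol in lithium chloride buffer; plate controls were DMSO basal wells for no effect and reference inhibitor wells for full effect; higher means more IMPase inhibition seen as more IP1 and lower FRET ratio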
Target sequence (P97697 whole entry, looked up): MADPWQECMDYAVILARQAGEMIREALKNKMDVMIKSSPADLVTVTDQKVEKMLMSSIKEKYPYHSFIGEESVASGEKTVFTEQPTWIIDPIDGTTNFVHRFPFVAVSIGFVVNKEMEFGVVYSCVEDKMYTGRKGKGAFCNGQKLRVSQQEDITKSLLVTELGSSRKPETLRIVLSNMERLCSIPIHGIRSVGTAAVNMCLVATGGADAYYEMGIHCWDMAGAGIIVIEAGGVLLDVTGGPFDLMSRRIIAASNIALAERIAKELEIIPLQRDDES
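CHO-M1, 2000 cells/well, cultured 16–30 h; cpd up to 46 uM; carbachol (50 uM solution, stimulation buffer w/ 50 mM LiCl, pH 7.4), 30 min 37C; IP-One TR-FRET, 10 min RT; Ex 320/Em 665, 620; Hill-fit AC50.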
HPGD inh: qHTS Assay for Inhibitors of HPGD (15-Hydroxyprostaglandin Dehydrogenase); actives 4.3% (n = 150,000); 15-hydroxyprostaglandin dehydrogenase [NAD(+)] (Homo sapiens), P15428; Potency, µM, for inactives: top-dose activity change, negative = inhibition, hits mostly inhibitors; purified HPGD, NADH fluorescence kinetic, PGE2 substrate; AID 894, 2007; note: potency is the fitted concentration of half-maximal effect
Target sequence (P15428 whole entry, looked up): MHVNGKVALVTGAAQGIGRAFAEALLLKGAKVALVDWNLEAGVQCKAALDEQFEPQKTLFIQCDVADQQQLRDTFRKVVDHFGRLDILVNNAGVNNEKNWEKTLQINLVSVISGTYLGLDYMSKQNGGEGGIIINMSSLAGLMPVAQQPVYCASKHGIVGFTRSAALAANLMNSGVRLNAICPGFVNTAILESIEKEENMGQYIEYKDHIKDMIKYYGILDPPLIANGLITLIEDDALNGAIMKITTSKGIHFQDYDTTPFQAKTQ
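NADH formation kinetics: reaction with 30 uM PGE2 and 1 mM NAD+ (final), 20 nM enzyme, Tris-HCl pH 8 with Tween 20, after 15 min compound preincubation at room temperature. Fluorescence change, last versus first of five reads.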
ALDH1A1 block: qHTS Assay for Inhibitors of Aldehyde Dehydrogenase 1 (ALDH1A1). actives 7.3% (n = 220,000). Potency, µM (titrated, usually from 75.3 µM), inactives show at the top dose activity, negative = inhibition, hits mostly inhibitors. Purified ALDH1A1, NADH fluorescence, propionaldehyde substrate;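 note: potency is the fitted concentration of half-maximal effect; plate controls were no enzyme wells and a reference inhibitor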
An asterisk follows results filed as active; ? = inconclusive; nt = no result shown; [ ] = dose if it differs, or a comment. Unless noted, calls come from the whole dose curve; as a rule, active = well fitted inhibition curve with a large enough effect (not every such curve was filed as active); inconclusive = small, poorly fitted or top-dose-only effect, or another doubt; inactive = no such curve, though single readings can be large or run the other way. Unless noted, % is set by controls: 0 for no effect and ±100 for the full control effect.

SMILES	IMPase cell inh	HPGD inh	ALDH1A1 block
Cc1nc(N)sc1-c1csc(Nc2ccccn2)n1	2.6	-8.3%	?
O=C(O)c1ccccc1C(=O)Nc1nccs1	3.4	-2.4%	9.3%
CCOC(=O)CN1C(=O)CCSc2ccc(Cl)cc21	nt	nt	5.1%
Cc1cc(C)nc(SCc2nnc(SCC(=O)Nc3nc(-c4ccccc4)cs3)n2C)n1	?	-23.3%	-9.9%
O=C(c1ccco1)N1N=C(C2CCCCC2)CC1(O)C(F)(F)F (stereo unspecified)	nt	nt	6.31µM*
CCOc1ccc(NCc2nnc(SCc3ccc(Cl)cc3)n2-c2ccccc2)cc1	nt	-5.4%	15.8µM*
COc1cccc(-n2nnc3c(=O)n(CC(=O)N4CCC(C)CC4)cnc32)c1	-7.1	?	-11.6%
O=C1CC(NNc2ccccc2)C(=O)N1c1ccccc1 (stereo unspecified)	nt	-9.7%	17.8µM*
C=C(C(=O)OCC)C(=O)c1ccccc1	nt	-7.8%	14.1µM*
Cc1cc(Nc2ccccc2)n(CCOC(=O)COc2ccccc2)n1	9.6	-21.4%	?
O=[N+]([O-])c1cccnc1N1CCCCC1	4.1	-9.3%	-2.9%
Cc1ccccc1-n1nnnc1SCC(C)C	nt	nt	1.12µM*
O=c1c(-c2cccc(Cl)c2)nc2cncnc2n1C1CC1	nt	nt	13.6%
COc1ccc(NC(=O)CC2C(=O)N(C)C(=S)N2CCc2ccccc2F)cc1 (stereo unspecified)	nt	nt	3.98µM*
COc1ccc(/C=N/NC(=O)C(=O)NCc2cccnc2)cc1	nt	nt	-0.7%
CC(=O)NC1=C(NC2CCS(=O)(=O)C2)C(=O)c2ccccc2C1=O (stereo unspecified)	?	11.2µM*	4.0%
Cn1c2c(c(=O)n(C)c1=O)C(c1ccccc1[N+](=O)[O-])CC(=O)N2 (stereo unspecified)	1.9	nt	nt
CCOC(=O)C1=C(C)NC(C)=C(C(=O)OCC)C1c1cn(-c2ccccc2)nc1-c1ccco1	15.5	15.3%	?
CC(CCc1ccccc1)NC(=O)Cc1cccs1 (stereo unspecified)	nt	nt	-6.7%
Cc1ccc2ccc(C(Nc3ccccn3)c3ccccc3)c(O)c2n1 (stereo unspecified)	7.4	-13.0%	-13.8%
Fc1ccc(N2CCN(Cc3cnc(Cl)s3)CC2)cc1	nt	nt	9.3%
CC1CCCCC1NC(=O)c1ccc2c(c1)[nH]c(=O)n2C1CCCC1 (stereo unspecified)	15.1	-10.5%	14.1µM*
O=C(O)COc1ccc(S(=O)(=O)c2ccc(OCC(=O)O)cc2)cc1	6.5	-15.9%	?
COc1ccc2[nH]c(=O)c(CN(CC3CCCO3)C(=S)Nc3ccccc3)cc2c1 (stereo unspecified)	nt	nt	12.3%
N#C/C(C(=O)N1CCCCC1)=C1/N=C(N)c2ccccc21	nt	14.1µM*	?
SMILES	IMPase cell inh	HPGD inh	ALDH1A1 block
O=[N+]([O-])c1ccc(Cl)cc1N1CCOCC1	nt	nt	5.7%
CC(=O)OCC(=O)Nc1ccccc1C	nt	nt	-0.3%
CC(=O)Nc1cccc(OCc2ccc(F)cc2)c1	nt	nt	3.6%
COC(=O)[C@@]1(Cc2ccc(OC)cc2)[C@H]2c3cc(C(=O)N4CCCC4)n(Cc4ccsc4Br)c3C[C@H]2CN1C(=O)c1ccccc1	nt	-6.7%	-1.7%
CCN(CC)c1ccc(C(=O)N2CCN(Cc3ccccc3)CC2)cc1	nt	-13.6%	11.8%
O=C(Nc1ccc(Cl)c(Cl)c1)c1ccc(Cn2cc(Cl)cn2)cc1	19.0	?	6.2%
O=C(O)C(Sc1ccc(Cl)cc1)Sc1ccc(Cl)cc1	nt	-13.0%	10.4%[13.5 µM]
O=c1[nH]c(=O)n(Cc2ccccc2)c2nc(-c3ccc(Oc4ccc(F)cc4)c([N+](=O)[O-])c3)n(CCO)c12	4.5	-25.4%	0.4%
Cc1cc(C)nc(NC(=O)NS(=O)(=O)N2CCCCCC2)n1	0.9	-4.1%	6.5%
CCCCc1nc2c(c3c1CC(C)OC3)CN(CCOc1ccccc1)CC2 (stereo unspecified)	nt	nt	-2.1%[13.5 µM]
COc1ccc(C2/C(=C(/O)c3ccc(C)cc3)C(=O)C(=O)N2CC2CCCO2)cc1OC (stereo unspecified)	nt	nt	-1.2%
CC1(C)CC(=O)C(C=Nc2cccnc2/N=C/C2=C(O)CC(C)(C)CC2=O)=C(O)C1	nt	nt	2.24µM*
c1ccc(-n2nnnc2SCc2cn3ccccc3n2)cc1	-9.8	-7.0%	3.98µM*
O=C(c1cnccn1)N1CCC2(CC1)CN(c1ccncc1)C2	nt	-9.7%	-1.8%
CCC/C=C(\CCC)C(NC(=O)c1ccc(C(=O)OC)cc1)c1ccc(C(=O)OC)cc1 (stereo unspecified)	nt	-10.7%	0.9%
CCOC(=O)c1c(-c2ccc(C)cc2)csc1/N=C/N(C)C	nt	nt	-0.4%
CCc1ccccc1Nc1nc2ccccc2n2cnnc12	-0.5	nt	nt
COc1ccc(NC(=O)N2CCCC3(CCN(C(=O)c4ccc(OC)cc4)CC3)C2)cc1	nt	-2.9%	?
CC1=C(C(=O)Nc2ccc(C)cc2C)C(c2ccc(C)o2)NC(=S)N1 (stereo unspecified)	nt	-3.2%	?
COc1cc(/C=C/C(=O)c2cccs2)cc(OC)c1OC	-4.4	28.2µM*	10µM*
CC(=O)NCCC1CCN(c2nc3nonc3nc2N(C)Cc2ccccc2)CC1	nt	nt	9.5%
Fc1ccccc1N1CCN(CCCNc2ccc3nncn3n2)CC1	8.5	-5.8%	1.9%
COCC(=O)N1CCC[C@@]2(CCN(Cc3ccc(C#N)cc3)C2)C1	nt	-5.0%	-7.7%
CCCCCCCCOc1ccc(C(=O)O)cc1	nt	-11.2%	15.3%
Cc1ccc(-n2c(SCC(=O)OC(C)C)nnc2-c2ccncc2)cc1	-7.3	-21.1%	1.4%
SMILES	IMPase cell inh	HPGD inh	ALDH1A1 block
Cc1ccc(C(=O)NCCCNc2ccccc2[N+](=O)[O-])cc1	nt	nt	2.24µM*
O=C(CSCc1c(F)cccc1Cl)NCc1ccco1	6.4	14.1µM*	?
Cc1ccnc(NC(=O)CCC(=O)N(CC(=O)NC2CCCCC2)Cc2ccccc2)c1	nt	nt	6.4%
Cc1noc(/C=C/N(C)C)c1S(=O)(=O)N1CCCC(C(=O)NC2CCCCC2C)C1 (stereo unspecified)	4.7	-28.9%	4.0%
Cc1nnc(SCC(=O)Nc2ccccc2C(=O)NC2CC2)s1	-5.2	-3.3%	0.2%
O=C1c2ccccc2S(=O)(=O)N1Cc1nc2ccccc2s1	-1.1	-12.5%	-10.5%
CCN1CCC[C@@H]1CNC(=O)c1c(O)c(Cl)cc(Cl)c1OC	1.2	nt	nt
c1cncc(-c2nc(N3CCCCCC3)c3ccccc3n2)c1	0.9	-19.5%	1.41µM*
CCn1c(=O)c(C(=O)Nc2nc3ccccc3[nH]2)c(O)c2ccccc21	4.0	-7.5%	8.7%

Screening results: PubChem BioAssay, National Center for Advancing Translational Sciences (NCATS)
